This is an account of results in PubChem BioAssay (NCATS).

Results filed as inconclusive are left out. A number with no mark means an inactive call. Activity calls are given as the source filed them. Calls come from the whole dose curve; as a rule, active = well fitted cell-killing curve with a large enough effect; inconclusive = small, poorly fitted or top-dose-only effect; inactive = no such curve, though single readings can be large or run the other way.
% is set by controls: 0 for no effect and ±100 for the full control effect; potency is the fitted concentration of half-maximal effect.

The nature of the experiment: qHTS of pediatric cancer cell lines to identify multiple opportunities for drug repurposing: Confirmatory screen for DAOY cells (AID 1347114). Note: nearly all actives have a fitted effect of over 65% in size. The conditions noted are these: DAOY medulloblastoma cells viability, cytotoxicity qHTS; series mostly up to 45.9 µM; activity change, negative = cytotoxic: at the top concentration. The text has this: Drug repurposing or repositioning has been offered as a strategy for drug development in oncology programs. This approach has special potential for childhood cancers and other rare or orphan diseases, where the expected return on new drug development has been a disincentive to pharmaceuticals.
In this project we exploit the poly-pharmacology of drugs to discover new indications via phenotypic screening of a panel of 19 well-characterized cell lines derived from solid tumors seen in children and adolescents. The goal is to identify approved drugs with previously unrecognized anticancer properties that has the potential to reveal new mechanisms and biological processes involved in carcinogenesis or drug resistance. We employed a titration-based paradigm (quantitative high-throughput screening or qHTS), where all compounds were tested at multiple concentrations for their effect on cell viability. Concentration-response curves (CRCs) were derived directly from the primary screen, and both potency and efficacy values were used to identify compounds with robust bioactivity profiles. We screened the NIH Chemical Genomics Center (NCGC) Pharmaceutical Collection (NPC) and Mechanism Interrogation Plate (MIPE) small molecule collections of approved and investigational compounds against these cell lines; and measured metabolically active cells after 48 hours of compound treatment as a proxy for cell viability.
Assay Submitter: Nathalia J. Martinez, National Center for Advancing Translational Sciences, National Institutes of Health, Rockville, MD, USA; email: natalia.martinez@nih.gov
[1] Shen, M et al. Quantitative high-throughput phenotypic screening of pediatric cancer cell lines identifies multiple opportunities for drug repurposing. Oncotarget 2017 Dec 19;9(4):4758-4772. PMID 29435139.
The cells were obtained from University of North Carolina (UNC), Pediatric Preclinical Testing Program (PPT), and Coriell Institute (CI).
qHTS cell viability assay:
Cells were assayed in growth media at a density of 500-1,000 cells/well. Five microliters of cells were dispensed into 1,536-well, white, solid-bottom, TC-treated plates (Greiner Bio One) using a multidrop dispenser and incubated at 37 degrees C, 5% CO2, under a humidified atmosphere for 5 hours. Twenty-three nanoliters of compounds and controls (neutral control DMSO or positive control bortezomib at final concentration of 2.3 µM) were subsequently transferred by Kalypsys pintool. For primary screens, the MIPE collection was tested at 11-point dilutions (final concentrations range from 0.78 nM to 46 µM) and the NPC collection at 8-point dilutions (final concentrations range from 0.59 nM to 46 µM). Compounds tested in follow-up screens were assayed at 11-point dilutions. Cells were incubated for 48 hours, followed by addition of 3 uL of CellTiter-Glo (Promega). After a 15 min incubation at room temperature, samples were analyzed for luminescence intensity using a ViewLux High-throughput CCD imager equipped with clear filters.
For `CC=C(C)C(=O)O[C@H]1C(C)=C2[C@@H]3OC(=O)[C@@](C)(O)[C@@]3(O)[C@@H](OC(=O)CCC)C[C@](C)(OC(C)=O)[C@@H]2[C@@H]1OC(=O)CCCCCCC`, the “activity change, negative = cytotoxic” value was -1.45%. Consider `CC1=C(O)C(=O)C=C2C1=CC=C1[C@@]2(C)CC[C@@]2(C)[C@@H]3C[C@](C)(C(=O)O)CC[C@]3(C)CC[C@]12C`, for which the Potency was 1650 nM (active). Same read-out and setting: in the case of `C=CCON=C(C[C@H]1O[C@@H]2O[C@]3(C)CC[C@@H]4[C@H](C)CC[C@@H]([C@H]1C)[C@@]24OO3)[C@H]1O[C@@H]2O[C@]3(C)CC[C@H]4[C@H](C)CC[C@@H]([C@@H]1C)[C@@]24OO3` it was 1850 nM (active). For `CS(=O)(=O)c1ccc(C(=O)C2C(=O)CCCC2=O)c([N+](=O)[O-])c1`, the “activity change, negative = cytotoxic” value is -2.06% [at 97.2 µM]. On to `CC(=Cc1csc(C)n1)[C@@H]1C[C@H]2O[C@]2(C)CCC[C@H](C)[C@@H](O)[C@@H](C)C(=O)C(C)(C)[C@@H](O)CC(=O)O1`, for which the Potency is 11.7 nM (active). On the same count and under the same terms, in the case of `C[C@@]12OC(=O)[C@]1([C@@H](O)[C@@H]1C=CCCC1)NC(=O)[C@H]2CCCl` it was 657 nM (active); in that of `CC[C@H]1C=CC=CC[C@@H](C)[C@H](O)[C@@](C)(O)C(=O)[C@@H](C)[C@H](O)[C@@H](C)C(=O)[C@@H](C)[C@H](O)[C@@H](C)C=CC(=O)O[C@@H]2[C@@H](C)[C@H](CC1)O[C@]1(CC[C@H](C)[C@H](C[C@@H](C)O)O1)[C@H]2C`, 3.7 nM (active); in that of `CC[C@@]1(O)C(=O)OCc2c1cc1n(c2=O)Cc2cc3ccccc3nc2-1`, 4650 nM (active).

In the case of `COc1cc([C@@H]2c3cc4c(cc3[C@@H](O)C3COC(=O)C32)OCO4)cc(OC)c1O` (some centres undefined), the Potency is 185 nM (active). Regarding `O=C(N[C@H]1CN2CCC1CC2)c1ccc(Cl)cc1`, the “activity change, negative = cytotoxic” value is -16.2%.

For the molecule `C[C@@H]1O[C@@H](O[C@@H]2C=C3CC[C@@H]4[C@@H](CC[C@]5(C)[C@H](c6ccc(=O)oc6)CC[C@@]45O)[C@@]3(C)CC2)[C@H](O)[C@H](O)[C@H]1O`, the Potency was 7.4 nM (active). As to `Cc1ccccc1-n1c(Cn2ncc3c(N)ncnc32)nc2cccc(C)c2c1=O`, the “activity change, negative = cytotoxic” value is -13.8%. The same measure, in the same setting: under `CC(C)(C)C(O)C(Oc1ccc(Cl)cc1)n1cncn1` (centres undefined) stands 7.87% [at 97.2 µM]. Same read-out and setting: in the case of `CCC(=O)OC1CCC2C3CCC4=CC(=O)CC[C@@]4(C)C3CC[C@]12C` (some centres undefined) it was -11.2%.

For `CC(C)[C@]12O[C@@H]1[C@@H]1O[C@]13[C@]1(O[C@H]1C[C@@H]1C4=C(CC[C@@]13C)C(=O)OC4)[C@H]2O`, the Potency was 208 nM (active). With `O=C(O)CCCOc1ccc(Cl)cc1Cl`, the “activity change, negative = cytotoxic” value is -11% [at 97.2 µM]. On to `O=c1[nH]c2ccc(Cl)cc2c(N[C@@H]2CN3CCC2CC3)c1-c1nc2ccccc2[nH]1`, for which the Potency was 9270 nM (active). Consider `CC(C)N[C@@H]1CCn2c(=O)[nH]c3cccc(c32)[C@@H]1O`, for which the “activity change, negative = cytotoxic” value is 5.46%. With `CCCN1CCO[C@@H]2c3cc(O)ccc3OC[C@@H]21`, the “activity change, negative = cytotoxic” value was 10.3%. Consider `CO[C@H]1CCC(O[C@H]2C[C@H]([C@]3(C)CC[C@]4(C[C@H](O)[C@@H](C)[C@@H]([C@@H](C)C=C(C)C(=O)[C@H](C)C[C@H](C)C(=O)O)O4)O3)O[C@]3(O[C@@H]([C@H]4O[C@@](O)(CO)[C@H](C)C[C@H]4C)C[C@H]3C)[C@H]2C)O[C@H]1C` (some centres undefined), for which the Potency was 20800 nM (active). Regarding `COc1ccc(C(=O)c2c(C)n(CCN3CCOCC3)c3cc(I)ccc23)cc1`, the Potency was 18500 nM (active).

On to `O=C(Nc1ccncc1)C(=O)c1cn(Cc2ccc(Cl)cc2)c2ccccc12`, for which the Potency was 293 nM (active). The same measure, in the same setting: under `CC(C)(O)C=CC(=O)[C@](C)(O)[C@H]1[C@H](O)C[C@]2(C)[C@@H]3CC=C4[C@@H](C=C(O)C(=O)C4(C)C)[C@]3(C)C(=O)C[C@@]12C` stands 165 nM (active); under `Cc1c(C(=O)Nc2cccc(C(F)(F)F)c2)cc(-c2ccccc2)n1CCCN1CCOCC1`, 38000 nM (active).

As for `O=[N+]([O-])c1c(Cl)c(Cl)cc(Cl)c1Cl`, the “activity change, negative = cytotoxic” value was 7.09% [at 97.2 µM]. Turning to `CC(=Cc1csc(C)n1)[C@@H]1C[C@H]2O[C@@H]2CCC[C@H](C)[C@@H](O)[C@@H](C)C(=O)C(C)(C)[C@@H](O)CC(=O)O1`, the Potency was 13.1 nM (active). The same measure, in the same setting: under `COc1cc2cc(c1Cl)N(C)C(=O)C[C@H](OC(=O)C(C)C)[C@]1(C)O[C@H]1[C@H](C)[C@@H]1C[C@@](O)(NC(=O)O1)[C@H](OC)C=CC=C(C)C2` stands 3.7 nM (active). `O=C(O)COc1nc(Cl)c(Cl)cc1Cl`: the “activity change, negative = cytotoxic” value is 7.05% [at 97.2 µM]. In the case of `COC1=CC(C)=C[C@@H](C)[C@@H](O)[C@@H](C)CC(C)=CC=C[C@H](OC)[C@H]([C@@H](C)[C@@H](O)[C@H](C)[C@@]2(O)C[C@@H](O)[C@H](C)[C@@H](C(C)C)O2)OC1=O`, the “activity change, negative = cytotoxic” value was -10.9%.
